Measured values from PubChem BioAssay (NCATS).
Inconclusive results are not listed. Calls of active or inactive are those of the source. Calls come from the whole dose curve; as a rule, active = well fitted inhibition curve with a large enough effect; inconclusive = small, poorly fitted or top-dose-only effect; inactive = no such curve, though single readings can be large or run the other way.

Molecular target: Cytochrome P450 2C19 (Homo sapiens) (UniProt P33261)
Experiment: qHTS Assay for Inhibitors and Substrates of Cytochrome P450 2C19 (AID 899); note: nearly all actives have a fitted effect of over 60% in size
Settings: recombinant CYP2C19, luciferin-H EGE luminescence; series mostly up to 11.4 µM; activity, negative = inhibition: at the top concentration
Protocol: NIH Molecular Libraries Screening Centers Network [MLSCN]
NIH Chemical Genomics Center [NCGC]
The P450 gene superfamily is involved in the metabolism and clearance of xenobiotics. This assay used human CYP2C19 to measure the hydroxylation of ethylene glycol ester of 6' deoxyluciferin (Luciferin-H EGE; […]) to luciferin. The luciferin is then measured by luminescence after the addition of a luciferase detection reagent. Luciferin-H EGE concentration in the assay was equal to its KM for CYP2C19. Inhibitors and some substrates limit the production of luciferin, and decrease measured luminescence.
NCGC Assay Protocol Summary:
Two uL of enzyme and substrate mix (final concentrations: 5nM CYP2C19, 10uM Luciferin-H EGE, 50mM KPO4) were dispensed into a white, solid bottom 1536-well microtiter plate. 23nL of compound was transferred by a pin tool. The plate was incubated at 37C for 10 min. Two uL of an NADPH regeneration solution (Promega supplied reagent) was dispensed and the reaction was allowed to continue for 60 min at 37C. Then the reaction was stopped by reconstituted luciferin detection buffer. After another 20 min of incubation the plate was read on the ViewLux (Perkin Elmer) at 60 sec exposure and 2x2 binning. This protocol was carried out with Promega-Glo reagents and further information can be found at http://www.promega.com/tbs/tb325/tb325.pdf. Data were normalized to the to AC100 inhibition (57uM ketoconazole).
Keywords: P450, CYP2C19, Luciferase, MLSMR, MLSCN, NIH Roadmap, qHTS, NCGC
% is set by controls: 0 for no effect and ±100 for the full control effect; potency is the fitted concentration of half-maximal effect.

Cytochrome P450 2C19 (Homo sapiens), sequence (P33261 whole entry, looked up): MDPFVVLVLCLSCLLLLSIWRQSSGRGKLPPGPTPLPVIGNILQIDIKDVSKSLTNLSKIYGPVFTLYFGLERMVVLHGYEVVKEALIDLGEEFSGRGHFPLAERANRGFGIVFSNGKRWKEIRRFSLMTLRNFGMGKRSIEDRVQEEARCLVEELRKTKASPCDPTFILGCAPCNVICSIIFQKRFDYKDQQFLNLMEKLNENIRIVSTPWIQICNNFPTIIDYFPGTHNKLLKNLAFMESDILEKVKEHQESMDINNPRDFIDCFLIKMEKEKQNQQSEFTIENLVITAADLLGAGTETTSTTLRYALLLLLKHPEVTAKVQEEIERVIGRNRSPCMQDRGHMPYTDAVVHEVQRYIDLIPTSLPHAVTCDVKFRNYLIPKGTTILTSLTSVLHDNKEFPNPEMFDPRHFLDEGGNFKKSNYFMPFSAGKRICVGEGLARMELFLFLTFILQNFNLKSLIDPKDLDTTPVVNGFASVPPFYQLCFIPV

Potency, active:
Nc1nc(SCc2ccccc2)c2ncn(Cc3ccccc3)c2n1 2.51 µM
Cc1ccc(N(Cc2ccccc2)Cc2ccccc2)cc1 2 µM
CC(C)(C)c1ccc(O)c(CN(Cc2cc(C(C)(C)C)ccc2O)C2CCCCC2)c1 1.58 µM
O=[N+]([O-])c1ccc([C@@H](Nc2ccccc2)c2ccc3cccnc3c2O)cc1 3.98 µM
CCCCC[C@@H](O)[C@@H]1C(=O)O[C@@H](C)[C@@H](O)\C=C/C=C\C=C/C=C\C=C(\C)[C@H](O)C[C@H](O)C[C@H](O)C[C@H](O)C[C@H](O)C[C@H](O)C[C@@H]1O 3.98 µM
O=[N+]([O-])c1ccc(CSCc2ccc(Cl)cc2)cc1 0.398 µM
Cc1ccc2ccccc2c1CSc1nc(N)nc2c1ncn2CC(C)C 3.98 µM
S=C1SCN(C2CCCCCCCCCCC2)CN1C1CCCCCCCCCCC1 3.98 µM
CC1=CC(C)(C)Nc2ccc(CSc3ccccc3)cc21 0.316 µM
C[C@H](NC(=O)c1ccc(Cl)c(Cl)c1)c1ccc(-c2ccccc2)cc1 1.26 µM
Cc1cc(SCC(=O)c2ccccc2)nc2ccccc12 0.398 µM
Cc1cc(O)c(C(C)C)cc1C1(c2cc(C(C)C)c(O)cc2C)OC(=O)c2ccccc21 3.16 µM
COc1ccc2c(=O)cc(-c3ccncc3)oc2c1OC 1.58 µM
COc1ccccc1-c1ccc2ncnc(NCc3cccnc3)c2c1 0.0079 µM
Cc1ccc(C2=Nc3ccccc3S[C@@H](c3cccc([N+](=O)[O-])c3)C2)cc1 3.98 µM
O=S1(=O)[C@H]([C@H]2CC3c4ccccc4C2c2ccccc23)[C@@H](N2CCCCC2)[C@@H]1c1ccccc1 2.51 µM
Clc1ccc(CN2CCCN(Cc3ccc(Cl)cc3)C2c2cc3ccccc3c3ccccc23)cc1 0.794 µM
Cc1cc(O)c(-c2cc(O)c(C)cc2O)cc1O 0.794 µM
CC(C)CO[C@H](c1ccc2c(c1)OCO2)[C@H](C)Br 0.0631 µM
Nc1ccc(S(=O)(=O)NCc2nccs2)cc1 0.0794 µM
Oc1ccc(Cc2cc(Cl)cc(Cl)c2O)cc1Cl 1.26 µM
CC1=c2c(oc3cc(O)c(Nc4c(C)cc(O)cc4O)c(C)c23)=CC(=O)C1=Nc1c(C)cc(O)cc1O 3.16 µM
CC(=O)OC(C)(C)N=Nc1ccc(Br)cc1 1.26 µM
CCCCN1CSC(=S)N(Cc2ccccc2)C1 1.26 µM

Potency, inactive:
COc1ccc2cc1Oc1ccc(cc1)C[C@H]1c3cc(c(OC)cc3CCN1C)Oc1c(OC)c(OC)cc3c1[C@@H](C2)N(C)CC3

activity, negative = inhibition, inactive:
C[C@@]12CCC(=O)C=C1CC[C@H]1[C@@H]2[C@@H](O)C[C@]2(C)[C@@H]1CC[C@@]2(O)C(=O)CO 48.8%
Cc1cc(=O)oc2cc(O)c(CN(C)CC(=O)O)cc12 101%
O=c1[nH]c(=S)c2[nH]c(=O)n(-c3ccccc3)c2[nH]1 201%
O[C@@H]1[C@@H](OCc2ccccc2)OC[C@H](O)[C@@H]1O 51.7%
CSc1nc(N)c2ncn([C@@H]3O[C@@H](COP(=O)(O)OP(=O)(O)OP(=O)(O)O)[C@@H](O)[C@H]3O)c2n1 28.8% [at 57.1 µM]
N[C@H](CCCC(=O)O)C(=O)O 48.1% [at 57.1 µM]
C=CC[C@@H](C(=O)O)c1ccccc1 53%
O=c1[nH]c(SCc2cccc([N+](=O)[O-])c2)nc2nc[nH]c12 48.5%
CC(=O)CC(=O)Nc1ccc2ccccc2c1 58.2%
N#CC(C#N)=CNCCN1CCN(C=C(C#N)C#N)CC1 51.1%
Nc1ccn([C@H]2O[C@@H](COP(=O)(O)O)[C@@H](O)[C@H]2O)c(=O)n1 56.6%
CSc1nnnc2ccccc12 54.5%
O=C1O[C@@H]([C@H](O)[C@H](O)[C@H](O)CO)[C@@H](O)[C@@H]1O 220%
N[C@@H](C(=O)O)[C@H](O)C(=O)O -2.63% [at 57.1 µM]
NS(=O)(=O)c1cc(C(=O)O)c(Cl)c([N+](=O)[O-])c1Cl 50.5%
